Screening results: PubChem, several laboratories
The list is not random: actives were taken first. Their share in the collection is about 3%.
EWS-Fli inh = EWS/Fli-driven NR0B1 reporter inhibitors, primary screen, A673 cells, NR0B1 luciferase, luminescence, MLPCN library; actives 0.67% (n = 350,000); inhibition, % at 12.6 µM; viability-normalised;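 active means mean inhibition of at least 50% after viability correction, with every replicate also passing that limit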;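 further: firefly luciferase signal divided by Alamar Blue viability fluorescence both relative to DMSO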
PAX8 reporter = inhibitors of PAX8-driven TPO luciferase reporter, primary screen, RMG-I cells, single concentration | SteadyGlo, 24 h | inhibition, % at 12.6 µM | actives 1.2% (n = 360,000);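 active means mean replicate inhibition at least 60% with every replicate also reaching 60%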;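 further: luciferase light reporting Pax8 driven TPO promoter activity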
Shn3 3UTR inh = reduction of Shn3 3'UTR firefly luciferase signal, primary screen, Schnurri-3 inhibitor project, cell-based, Clone20 osteoblasts, set 2 | Clone20 osteoblast Shn3 3'UTR firefly luciferase, 24 h | inhibition, % at 12.5 µM | actives 0.52% (n = 360,000);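 active means mean inhibition of at least 75% with every replicate also reaching 75%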
ABHD5 PLIN5 PPI = ABHD5-PLIN5 interaction inhibitors, primary screen, cell lysate, split luciferase complementation, luminescence. actives 0.78% (n = 360,000). Perilipin-5 (Homo sapiens) + 1-acylglycerol-3-phosphate O-acyltransferase ABHD5 (Homo …. inhibition, % at 4 µM. Split G. princeps luciferase complementation, 4 h;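 active means inhibition above the mean inhibition across every tested compound plus 3 SD, cut at about 22% in these data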
Peg3 prom inh = Peg3 promoter-driven luciferase inhibitors, primary screen, cell-based, HeLa, luciferase luminescence; inhibition, % at 20 µM; AID 588405, 2011; HeLa PEG-Prom luciferase reporter, overnight; actives 1.7% (n = 360,000);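 active means inhibition of at least 50% at 20 µM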
MITF TRPM1 inh = inhibitors of MITF-dependent TRPM1 promoter reporter, primary screen, cell-based, SK-MEL-5, single point, luciferase; SK-MEL-5 TRPM1 promoter luciferase, 24 h; inhibition, % at 12.5 µM; actives 0.83% (n = 330,000); AID 488899, 2010;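 active means mean inhibition across replicates of 60% or more, whatever share of single replicates reaches that level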
Hits are given with their value; n = inactive; x = no result given.

SMILES	EWS-Fli inh	PAX8 reporter	Shn3 3UTR inh	ABHD5 PLIN5 PPI	Peg3 prom inh	MITF TRPM1 inh
CC12CCC(O)CC1CCC1C2CCC2(C)C(C3=CC(=O)OC3)C(O)CC12O (stereo not given)	n	n	n	n	94	n
COc1ccc(C(c2nnnn2-c2ccc(OC)cc2)N2CCC(n3c(=O)[nH]c4ccccc43)CC2)cc1 (stereo not given)	n	n	n	n	68	x
COc1ccc(C(c2nnnn2Cc2ccccc2)N2CCC(n3c(=O)[nH]c4ccccc43)CC2)cc1 (stereo not given)	n	89	n	n	74	x
COc1ccc(NC2Oc3cc4c(cc3C(c3cc(OC)c(OC)c(OC)c3)C2C)OCO4)cc1 (stereo not given)	54.1	n	n	n	n	n
Cc1ccccc1S(=O)(=O)N1[C@@H]2c3ccc(-c4cccnc4)c(=O)n3C[C@H]1[C@H](CO)[C@H]2C(=O)O	n	n	x	x	x	x
CC1=C(C)CC2(CC1)C(=O)NC(=O)NC2=O	n	n	n	n	61	n
COc1ccc(-c2ccc([C@@H]3[C@H](CO)N4CCCCN(C(=O)Cc5ccccc5)C[C@@H]34)cc2)cc1	x	n	x	x	x	x
C[C@H]1CCC/C=C/C2C[C@H](O)CC2[C@H](O)/C=C/C(=O)O1 (stereo not given in full)	x	x	94	n	55	80
CC(C)(C)n1nnnc1C(C1CC1)N1CCC(n2c(=O)[nH]c3ccccc32)CC1 (stereo not given)	n	n	n	n	n	x
Cc1ccc(-c2cc(-c3ccccc3)cc(-c3ccccc3)[n+]2-c2ccc(C(=O)O)cc2)cc1	n	n	n	n	n	n
Cc1cccc(C)c1-n1nnnc1C(C1CC1)N1CCC(n2c(=O)[nH]c3ccccc32)CC1 (stereo not given)	n	n	n	n	51.1	x
COc1ccc(-n2nnnc2C(c2cc3ccccc3o2)N2CCC(n3c(=O)[nH]c4ccccc43)CC2)cc1 (stereo not given)	n	n	n	n	92	x
CC1CCC/C=C/C2CC(O)CC2C(O)/C=C/C(=O)O1 (stereo not given)	x	127	n	n	60	85
C=CCN1C(=O)NC(=O)/C(=C/C=C/c2ccccc2)C1=O	n	n	n	n	n	94
COc1cccc(-c2ccc3c(c2)C2c4cnnn4-c4ccccc4C(=O)N2CC3)c1 (stereo not given)	58.9	n	x	x	x	x
O=C(O)C[C@@H]1CC[C@H]2NC[C@H](O)COC[C@@H]2O1	n	n	x	x	x	x
c1cc(-c2ccc(C3[C@H]4CNC[C@@H]3N4CC3CC3)cc2)ccn1 (stereo not given in full)	n	n	x	x	x	x
Cc1ccc(C[n+]2c(-c3ccc(C)cc3)cc(-c3ccc(C)cc3)cc2-c2ccc(C)cc2)cc1	x	x	91.6	38.0	96.7	95.7
O=C(Cn1cc(C=C2C(=O)NC(=O)NC2=O)c2ccccc21)NCC1CCCO1 (stereo not given)	n	n	n	n	n	n
CCCN1[C@@H]2c3cccc(=O)n3C[C@H]1[C@H](CO)[C@H]2C(=O)N(C)C	n	x	x	x	x	x
COC(=O)[C@@H]1[C@@H](CO)[C@@H]2Cn3c(ccc(-c4cccc(OC)c4)c3=O)[C@H]1N2C(=O)c1cnccn1	n	n	x	x	x	x
COc1cccc(CN2CC3(C2)[C@H](c2ccccc2)[C@H](CO)N3C(=O)Cc2ccccc2)c1	n	n	x	x	x	x
Clc1ccc(C(c2ccc(Cl)cc2)n2cc[n+](CC(OCc3ccc(Cl)cc3Cl)c3ccc(Cl)cc3Cl)c2)cc1 (stereo not given)	n	97.3	87.2	n	101.7	102.7
Cc1ccccc1-c1ccc([C@@H]2[C@H]3CN(C(=O)Cc4ccccn4)CCCCN3[C@H]2CO)cc1	n	n	x	x	x	x
COC(=O)[C@H]1[C@H](CO)[C@H]2Cn3c(ccc(-c4ccc(F)cc4)c3=O)[C@@H]1N2C(C)=O	n	n	x	x	x	x
O=C1NC(=O)C(=Cc2ccc(-c3ccc(Cl)cc3)o2)C(=O)N1	x	x	n	n	102	68
O=C1NCN(c2ccccc2)C12CCN(C(CCc1ccccc1)c1nnnn1Cc1ccccc1)CC2 (stereo not given)	n	n	n	n	58.6	x
CC1CCC[C@H](O)CCCCCc2cc(O)cc(O)c2C(=O)O1 (stereo not given in full)	n	n	n	n	n	n
